# Experimental data from PMC5540273 (PLoS ONE, 2017).
# How the values were obtained:
# Conditions in all cases: concentration: 1 μM, replicates: in singlicate; n = 1
# PIP5K1A = test system: PIP5K1A
# PIP5K1C = test system: PIP5K1C
# PIP5K2B = test system: PIP5K2B
# PIP5K2C = test system: T1, PIP5K2C
# T1 construct: gene PIP4K2C
# PKAC-alpha = test system: T2, PKAC-alpha
# T2 construct: gene PRKACA
# PKAC-beta = test system: T3, PKAC-beta
# T3 construct: gene PRKACB
# PKMYT1 = test system: PKMYT1
# PKN1 = test system: PKN1
# PKN2 = test system: PKN2
# PLK1 = test system: PLK1
# PLK2 = test system: PLK2
# PLK3 = test system: PLK3
# PLK4 = test system: PLK4
# PRKCD = test system: PRKCD
# PRKCE = test system: PRKCE
# PRKCH = test system: PRKCH
# PRKCI = test system: PRKCI
# PRKCQ = test system: PRKCQ
# PRKD1 = test system: PRKD1
# PRKD2 = test system: PRKD2
# 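Further: KINOMEscan kinase panel screen.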
SMILES,%Inh (PIP5K1A) [%],%Inh (PIP5K1C) [%],%Inh (PIP5K2B) [%],%Inh (PIP5K2C) [%],%Inh (PKAC-alpha) [%],%Inh (PKAC-beta) [%],%Inh (PKMYT1) [%],%Inh (PKN1) [%],%Inh (PKN2) [%],%Inh (PLK1) [%],%Inh (PLK2) [%],%Inh (PLK3) [%],%Inh (PLK4) [%],%Inh (PRKCD) [%],%Inh (PRKCE) [%],%Inh (PRKCH) [%],%Inh (PRKCI) [%],%Inh (PRKCQ) [%],%Inh (PRKD1) [%],%Inh (PRKD2) [%]
Cn1cc(-c2ccc3c(c2)CCN3C(=O)Cc2cc(F)cc(F)c2F)c2c(N)ncnc21 [GSK2634140],10,0,13,12,0,4,0,0,0,0,0,0,0,0,0,17,0,20,100,0
CCn1c(-c2nonc2N)nc2c(-c3ccccc3)ncc(OCCCN)c21.O=C(O)C(F)(F)F.O=C(O)C(F)(F)F [GSK260205],35,87,10,29,97.6,97.7,0,84,0,0,0,0,0,97.9,97.3,95.6,69,93,91.2,93.6
Cc1ccc(-c2ccc3occ(-c4ccc(S(C)=O)cc4)c3c2)nn1 (stereo not shown),0,42,17,58,0,0,11,0,9,0,0,0,2,1,0,0,0,13,30,9
CC(C)(C)c1ccc(C(=O)Nc2cn3cc(-n4ccnc4)ccc3n2)cc1,2,4,0,95.3,37,0,0,10,0,0,24,10,0,7,15,0,10,23,0,12
O=C(Nc1n[nH]c2nc(-c3cccc(O)c3)ccc12)C1CC1 [SB-711805],32,98,8,0,3,0,0,0,24,0,11,14,31,1,83,0,13,0,0,20
CN(c1ccc(NC(=O)Nc2cccc(Cl)c2)cc1)c1ccnc(N)n1.Cl [GW830707],12,0,0,29,13,26,3,0,0,26,14,3,14,7,28,0,0,0,0,0
Cn1cc(-c2cnc(N)c3c(-c4ccc5c(c4)CCN5C(=O)Cc4ccccc4)csc23)cn1 [GSK2593074],0,0,1,0,9,0,8,0,7,0,41,16,19,9,0,0,0,0,6,0
Cc1ccc(C)c(NC(=O)Nc2ccc(C)c(-c3ccc(C(=O)Nc4ccncc4)cc3)c2)c1 [GSK1398473],0,0,8,2,27,20,17,26,0,0,0,0,0,0,4,10,0,32,8,3
COc1ccc(NC(=O)c2ccoc2)cc1-c1ccc(C(=O)NCC2CC2)cc1 [GW810437],7,0,0,0,15,15,0,0,0,50,34,28,8,9,41,0,6,0,0,0
COc1cccc(-c2nc(-c3ccccc3)[nH]c2-c2ccncc2)c1 [SB-610250],0,38,39,8,0,0,0,0,0,0,0,0,0,0,7,0,25,0,14,0
Nc1ncc(-c2ccc3nccc(-c4ccncc4)c3c2)cc1S(=O)(=O)N1CCCCC1 [GSK1693850],0,40,0,62,1,0,0,9,0,76,30,27,0,15,31,36,9,0,0,4
Cc1ccc(NC(=O)c2ccnc(N3CCCCC3)c2)cc1-c1ccc(C(=O)NCC2CC2)cc1 [GW775610],0,5,0,14,0,10,8,0,0,0,0,0,24,9,9,0,6,2,0,0
Cl.Cl.NC(CNC(=O)c1cc(Br)c(-c2ccnc3[nH]ccc23)s1)c1ccccc1 (stereo not shown) [GSK1322949],74,85,86,57,98.4,97.2,16,14,33,15,74,48,41,76,93.1,92.6,36,74,0,24
COc1cccc(C2=C(Nc3cccc(O)c3)C(=O)NC2=O)c1 [SB-390771],0,39,14,38,0,0,9,100,0,0,0,0,15,20,27,19,16,98.4,0,0
O=C(Nc1n[nH]c2cc(-c3cccs3)ccc12)C1CC1 [SB-731284],21,96.7,15,35,0,0,0,5,0,64,9,28,29,17,11,0,0,0,0,0
CN1CCN(Cc2ccc(NC(=O)Nc3ccc(N(C)c4ccnc(Nc5ccc(CS(C)(=O)=O)cc5)n4)cc3)cc2)CC1.Cl [GW827654],74,0,69,78,0,23,10,41,0,7,12,3,90,5,5,0,23,38,23,27
O=C(Nc1c(F)cccc1F)c1cc(C(=O)c2ccccc2F)c[nH]1 [GSK1326180],34,49,0,25,0,5,3,8,0,18,0,0,0,9,0,4,2,20,11,14
